# Test results reported in PubChem BioAssay (EPA / NIEHS).
# Records with an inconclusive call do not appear. Calls of active or inactive are those of the source. How the source made its calls: active means hit-call score of the fitted dose curve at least 0.9, where 1 is the maximum; inconclusive means response in the unintended direction; inactive means score below 0.9.
# Molecular target: Peroxisome proliferator-activated receptor gamma (Homo sapiens) (UniProt P37231)
# Assay: NVS_NR_hPPARg: NovaScreen (NVS) Nuclear Receptor Binding Assay for human Peroxisome Proliferator-activated Receptor gamma (PPARg) (AID 2283370)
# Procedure: NVS_NR_hPPARg is a biochemical, single-readout assay that uses extracted gene-proteins in a cell-free assay. Measurements were taken 2 hours after chemical dosing in a 384-well plate.NVS_NR_hPPARg is one of one assay component(s) measured or calculated from the NVS_NR_hPPARg assay. It is designed to make measurements of fluorescent polarization, a form of binding reporter, as detected with fluorescence polarization signals by Fluorescence Polarization technology.Data from the assay component NVS_NR_hPPARg was analyzed into 1 assay endpoint. This assay endpoint, NVS_NR_hPPARg, was analyzed in the positive analysis fitting direction relative to DMSO as the negative control and baseline of activity. Using a type of binding reporter, loss-of-signal activity can be used to understand changes in the binding as they relate to the gene PPARG. Furthermore, this assay endpoint can be referred to as a primary readout, because the performed assay has only produced 1 assay endpoint. To generalize the intended target to other relatable targets, this assay endpoint is annotated to the nuclear receptor intended target family, where the subfamily is non-steroidal.
# Binding assays used specific radioligands (tritiated, iodinated) with non-radioactive competitive displacement ligands in agonist or antagonist protocols (as indicated) and various reference compounds and inhibitors to titrate specific binding to receptors and transporters. Most enzyme assays (CYPs, kinases, phosphatases, proteases, HDACs) used recombinant protein and specific substrates (fluorescence mostly, some colorimetric and radioactive) and inhibitors, followed by a biochemical separation of substrate and product. All assays for the biochemical HTS were initially run in duplicate at a single concentration (10 uM for CYP450 assays and 25 uM for all others). […] Each assay was run with positive and negative controls, and concurrent controls on every plate. The follow-up (secondary) screen tested active chemical-pairs in concentration series, as well as a few additional assays not tested in the primary screen, some selected negative inactives, and several cases re-run in the concentration series for confirmatory purposes.
# Peroxisome proliferator-activated receptor gamma (Homo sapiens), sequence (P37231 whole entry, looked up): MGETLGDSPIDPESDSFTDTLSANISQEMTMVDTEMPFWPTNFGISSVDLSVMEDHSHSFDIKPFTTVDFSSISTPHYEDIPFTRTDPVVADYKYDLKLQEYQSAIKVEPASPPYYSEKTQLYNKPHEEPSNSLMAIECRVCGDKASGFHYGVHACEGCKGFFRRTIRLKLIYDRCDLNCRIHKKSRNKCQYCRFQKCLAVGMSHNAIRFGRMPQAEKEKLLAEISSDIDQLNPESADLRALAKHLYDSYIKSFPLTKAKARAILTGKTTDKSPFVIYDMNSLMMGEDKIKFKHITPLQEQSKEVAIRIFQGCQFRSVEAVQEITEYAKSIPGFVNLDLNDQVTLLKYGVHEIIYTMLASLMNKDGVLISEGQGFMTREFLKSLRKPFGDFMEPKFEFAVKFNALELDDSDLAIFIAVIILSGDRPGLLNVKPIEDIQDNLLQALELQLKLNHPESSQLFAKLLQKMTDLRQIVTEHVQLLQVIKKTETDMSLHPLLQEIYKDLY
SMILES,outcome,AC50
CC(C)(C)C(=O)C(Oc1ccc(Cl)cc1)n1cncn1 (centres undefined),inactive,
COCC(=O)N(c1c(C)cccc1C)C(C)C(=O)OC (centres undefined),inactive,
N#Cc1c[nH]cc1-c1cccc2c1OC(F)(F)O2,inactive,
CCN(CC)c1nc(C)cc(OP(=S)(OC)OC)n1,inactive,
COP(=S)(OC)Oc1ccc([N+](=O)[O-])c(C)c1,,3.38 µM (active)
CCCCC(O)(Cn1cncn1)c1ccc(Cl)cc1Cl (centres undefined),inactive,
Cc1c(COC(=O)[C@@H]2[C@H](/C=C(\Cl)C(F)(F)F)C2(C)C)cccc1-c1ccccc1,inactive,
CC(C)=CC1C(C(=O)OCc2coc(Cc3ccccc3)c2)C1(C)C (centres undefined),,2.9 µM (active)
CCNP(=S)(OC)O/C(C)=C/C(=O)OC(C)C (centres undefined),inactive,
CC(C)NC(=O)N1CC(=O)N(c2cc(Cl)cc(Cl)c2)C1=O,inactive,
O=C1C2CC=CCC2C(=O)N1SC(Cl)(Cl)Cl (centres undefined),inactive,
COCC(C)N(C(=O)CCl)c1c(C)csc1C (centres undefined),inactive,
CCCCC(C#N)(Cn1cncn1)c1ccc(Cl)cc1 (centres undefined),inactive,
CCCC(=NOCC)C1=C(O)CC(CC(C)SCC)CC1=O (centres undefined),inactive,
CCOC(=O)C(C)OC(=O)c1cc(Oc2ccc(C(F)(F)F)cc2Cl)ccc1[N+](=O)[O-] (centres undefined),inactive,
CCSC(=O)N1CCCCCC1,inactive,
Cc1cc(C)nc(Nc2ccccc2)n1,inactive,
Nc1c(Cl)c(F)nc(OCC(=O)O)c1Cl,inactive,
N#Cc1c(Cl)cccc1Cl,inactive,
